# Screening results deposited in PubChem BioAssay by National Center for Advancing Translational Sciences (NCATS).
# HT1080NT lethal: kills 2HG-producing HT-1080-NT fibrosarcoma cells. HT-1080-NT fibrosarcoma viability, CellTiter-Glo ATP luminescence, 48 h. Potency, µM (doses to about 46.1 µM), for inactives: top-dose activity, negative = less viability, most hits filed as cytotoxic. hit rate 1.6% among 360,000. AID 686970;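 further: NT is the 2HG producing partner of a matched IDH1 knockdown line; 0% = DMSO-treated cells and -100% = media-only wells without cells; nearly all actives have a fitted effect of over 55% in size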
#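 HT-1080-NT fibrosarcoma cells (2HG-overproducing), 750 cells/well in RPMI with 5% FBS, dosed after 2 h and incubated 48 h at 37C. CellTiter-Glo luminescence normalized to DMSO and no-cell wells; concentration-response curves fitted and classed.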
# SW480 rerep: inducers of DNA re-replication in SW480 colon cancer cells; SW480 DNA re-replication, Hoechst DNA content imaging, 48 h; Potency, µM (top dose mostly 46.1 µM), without a hit: at the top dose re-replication activation, usual class: activators; hit rate 1.8% among 340,000; further: % of control where 0% means no effect; nearly all actives have a fitted effect of over 55% in size
#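 Quantitative HTS format with DMSO vehicle controls; 48 hr drug incubation at 37 C, then 40 min Hoechst staining and scanning imager measurement at 405 nm excitation.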
# KB-V1 cytotox: kills drug-selected multidrug resistant KB-V1 cells; KB-V1 MDR cells viability, CellTiter-Glo, 72 h; Potency, µM (highest dose often 46.1 µM), most hits filed as cytotoxic; hit rate 3.4% among 400,000; AID 1347076; further: on the % scale 0 is the no-effect control and ±100 the full control effect; nearly all actives have a fitted effect of over 60% in size
#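 KB-V1 MDR subline cells in DMEM (phenol-red free, 10% FBS) exposed to compounds in qHTS concentration series for 72 h at 37 degrees C. Viability read by CellTiter-Glo luminescence; concentration-effect curves fitted after normalization and correction.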
# HT1080 IDH1KD tx: HT-1080 IDH1 knockdown cell toxicity (counter line) | AID 686971 | HT-1080 IDH1 knockdown viability, ATP luminescence, 48 h | Potency, µM (doses to about 46.1 µM), for inactives: at the highest dose activity, negative = toxicity, most hits filed as cytotoxic | hit rate 2% among 360,000;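 further: 0% = DMSO wells and -100% = cell-free medium wells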
#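 Using the IDH1-knockdown HT-1080 line run in the same batch and compound series as the NT line, viability after 48 h at 37 °C was determined by CellTiter-Glo luminescence and expressed as % activity.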
# KB-3-1 tox: KB-3-1 parental cell cytotoxicity | Potency, µM (doses to about 46.1 µM), usual class: cytotoxic | KB-3-1 viability, CellTiter-Glo ATP luminescence, 72 h | AID 1347075 | hit rate 1.4% among 400,000; further: on the % scale 0 is the no-effect control and ±100 the full control effect; nearly all actives have a fitted effect of over 60% in size
#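 Multi-concentration cytotoxicity screen in KB-3-1 cells grown in DMEM lacking phenol red with 10% FBS. After 72 h at 37 °C with compound, ATP-dependent luminescence was recorded.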
# MCF10A rerep: inducers of DNA re-replication in MCF 10A breast cells; AID 624296; MCF 10A DNA re-replication, Hoechst nuclear intensity, 48 h; Potency, µM (series often up to 46.1 µM), for the others: at the highest dose activity, positive = re-replication, actives largely listed as activators; hit rate 2.9% among 350,000; further: % of control where 0% means no effect; nearly all actives have a fitted effect of over 50% in size
# * = called active by the depositor; i = inactive; ? = inconclusive; / = no result shown; [ ] = dose if it differs, or a comment. Compounds with a hit are over-represented: about 8% of the library has one in this group of screens. The call rests on the fitted dose curve; in most records, active means well fitted curve in the direction sought with a large enough effect; inconclusive means small, poorly fitted or top-dose-only effect, or another doubt; inactive means no such curve, though single readings can be large; an effect the other way counts as inactive or inconclusive. Potency means the concentration at half of the fitted maximal effect.
SMILES,HT1080NT lethal,SW480 rerep,KB-V1 cytotox,HT1080 IDH1KD tx,KB-3-1 tox,MCF10A rerep
CN(C)S(=O)(=O)c1ccc(NC(=O)c2cc3ccccc3o2)cc1,-16%,-4%,21µM*,1%,i,?
Cc1cc(C)nc(/N=C2\NC(=O)CC(C(=O)O)N2c2ccc(Cl)cc2)n1 (centres undefined),14%,3%,i,5%,i,0%
Cc1ccc(-c2noc(C3CCCN(C(=O)c4ccccc4Br)C3)n2)cc1 (centres undefined),-28%,-4%,18µM*,?,?,16%
COc1ccc([C@H]2CC(=O)C=C(c3ccccc3Oc3ccccc3)C2)cc1,-20%,0%,i,-6%,i,22%
CN(C)c1cccc(-c2nc(N3CCC(C(N)=O)CC3)ncc2F)c1,/,/,i,/,i,/
O=C1NC[C@@H](c2ccccc2)OC(=O)[C@@H](Cc2ccc(F)cc2)CC/C=C/C[C@H]1CC(=O)N(CCO)Cc1ccccc1,?,4.6µM*,?,/,?,?
O=C(Cc1ccccc1F)Nc1ccc(S(=O)(=O)N2CCCCC2)cc1,-17%,?,i,-9%,i,10%
CCn1cc(C(=O)NCc2ccc(C)cc2)c(=O)c2cc(S(=O)(=O)N3CCC(C)CC3)ccc21,/,/,i,/,i,/
COc1ccccc1/C=C/c1cncc(/C=C/c2ccccc2OC)c1,/,/,i,/,?,/
CC(C)Oc1ccc(S(=O)(=O)N2CCOCC2)cc1NC(=O)c1cccc(S(=O)(=O)N2CCCC2)c1,-6%,1%,18µM*,0%,i,-1%
CCCCn1c(O)c(/C=C2\C=NN=C2c2ccccc2)sc1=S,-15%,?,i,-25%,i,10µM*
CC(C)Oc1ccc(C(=O)Nc2cc(S(=O)(=O)N3CCOCC3)ccc2N2CCOCC2)cc1,-18%,?,16µM*,?,?,?
COc1ccc(NC(=O)c2oc3ccccc3c2NC(=O)Cc2cccs2)c(OC)c1,/,/,i,/,i,/
O=c1oc(-c2ccc(O)c(O)c2)cc2cccc(O)c12,-14%,16µM*,i,-16%,i,7.3µM*
CC1CC2(C)Oc3ccccc3CC2C(C)C1CNCCCN(C)C (centres undefined),5.8µM*,5.2µM*,18µM*,6.5µM*,15µM*,7.3µM*
O=C(CC1(O)C(=O)N(C/C=C/c2ccccc2)c2ccccc21)c1ccccn1 (centres undefined),?,?,?,10µM*,?,?
COC(=O)C1CCN(Cc2ccc(OCCCN3CCN(c4ccc([N+](=O)[O-])cc4)CC3)cc2)CC1,-21%,26%,?,15µM*,i,?
COCCNC(=O)/C(C#N)=C/c1cc(Br)c(O)c(OC)c1,2%,3%,i,3%,i,-4%
O=C(COc1ccc(Cl)cc1)NCCc1csc(-c2cccc(F)c2)n1,/,/,i,/,i,/
COC(=O)c1ccc(Cn2c(C)c(C(=O)NCc3ccc(C#N)cc3)sc2=O)o1,-11%,/,23µM*,?,i,/
CCC1NC(=O)c2cc3ccccc3cc2-n2c1nc1cc(F)ccc1c2=O (centres undefined),14%,/,?,3%,i,/
O=C1CSC2(CCN(CCCN3c4ccccc4Sc4ccc(Cl)cc43)CC2)N1,/,7%,/,/,/,19µM*
CN(CC1CCCO1)S(=O)(=O)c1ccc(C(=O)Nc2nccs2)cc1 (centres undefined),17%,-22%,18µM*,-12%,i,-1%
CCCCCCCCCCCCCC[n+]1ccc(C)cc1,/,?,/,/,/,55%
O=C(Nc1ccccc1-c1nnc(SCc2ccccc2)o1)c1ccccc1,-4%,0%,15µM*,4%,i,?
O=C(COc1ccc(Cl)cc1)N1CCN(c2ccc([N+](=O)[O-])c(N3CCCCC3)c2)CC1,-28%,4%,i,-14%,i,-1%
